Assay results reported in paper PMC13494018.
Values without a mark were called inactive. No rule for the calls is given here.

B1: design_615_ab801fab-270b-4f6a-b2b5-83c165df418c_121_dldesign_0_cycle1_af2pred (protein)
chain: GKDEELAKEAKKIAEAAEGVAASALALAAQPGLLAAAAAFARKAAEELERLGKENSKELEKVAKKEAKRAKEAAERVEAALKAATA
B2: design_614_ef6b398b-10cb-4a07-8087-96dafb4f9c83_884_dldesign_0_cycle1_af2pred (protein)
chain: MAVSDTLATNLATAERLLQRGIELAKTDPQAGIAQLRAAEILAQGTAAAAAAAGDTATAARAQAVAERARQAIEEV
B3: design_614_ef6b398b-10cb-4a07-8087-96dafb4f9c83_1163_dldesign_0_cycle1_af2pred (protein)
chain: EAAREAALALMNEALALLVEETGRDPRLAPALALMSKAVIEMAKDPEKGIELAEKAAEEAKKVDPEVGEKVKKLVEEAKKAVKA
B4: design_615_ab801fab-270b-4f6a-b2b5-83c165df418c_149_dldesign_0_cycle1_af2pred (protein)
chain: AAAALEAIRDEGAATLTALAGPQLGALFRVAVQAAISGKLELAEQLLDAVVAEAAAINPAAAEKAKELKALALAIARA
B5: design_614_ef6b398b-10cb-4a07-8087-96dafb4f9c83_1491_dldesign_0_cycle1_af2pred (protein)
chain: EERLKEILKLIKEAKKALEESPQLAAQKLAEAAELASEFPEIAVAAVRAIAFAPNPERAKEALEEALKLAEEALKK
B6: design_615_ab801fab-270b-4f6a-b2b5-83c165df418c_650_dldesign_0_cycle1_af2pred (protein)
chain: SSEREVLEAEGREWGRLIAAADAVSPALAAEVARALAEKAVADPGFLYALNVAVATVAREGSPAAAAVARAALAEASKAVIAKL
B7: design_615_ab801fab-270b-4f6a-b2b5-83c165df418c_671_dldesign_0_cycle1_af2pred (protein)
chain: SPDAVAARGYLAMLRAAVAELERAAEELARDPEKAAEARALVERARALLAEAEALLADPAQAAAAAAAARAALEEVLEFIRRARELAA
B8: design_614_ef6b398b-10cb-4a07-8087-96dafb4f9c83_1662_dldesign_0_cycle1_af2pred (protein)
chain: SEEAQKKLEEAKRLLELAKEKLATDPQQGLVYALEAQELAAEALKDPEFAEEAQEILEEASRVASQAAARAIAQAQA
B9: design_615_ab801fab-270b-4f6a-b2b5-83c165df418c_209_dldesign_0_cycle1_af2pred (protein)
chain: SAQAQEAATRAAEALARHLARQVAEHGVSDADFEGNVDILVALGRQSAAAGEAAAAVLEEAKAADPERFGAAAERLKAAAAEAK
B10: design_614_ef6b398b-10cb-4a07-8087-96dafb4f9c83_1043_dldesign_0_cycle1_af2pred (protein)
chain: AAAEAAAVSKKAAELAKKALEKAKRMSPEEAINLAFQVATQAIRLGADAEAAINAIKIASEKGPEAGLKYLAEALEK
B11: design_615_ab801fab-270b-4f6a-b2b5-83c165df418c_67_dldesign_0_cycle1_af2pred (protein)
chain: AVKEEAQKVLAESLEYMEKYKDDKEVVAEFNKAANYASKAITGPEETGKEYLAKAKEYLEKGKALAKEKEA
B12: design_615_ab801fab-270b-4f6a-b2b5-83c165df418c_137_dldesign_0_cycle1_af2pred (protein)
chain: MEKEKELLKKAKELYEAAKTMAEVAKNAVALGHRSGALAAIKGIEQAAKAIEELAKEAKDEEVKKKIKELAKEAKKLAEEMKKLAEKA
B13: design_614_ef6b398b-10cb-4a07-8087-96dafb4f9c83_1173_dldesign_0_cycle1_af2pred (protein)
chain: LLEEALALGAEAIAEGQEAIALAVALGPEFQPFALELSRLMARIAAAQIQLVRDPEAGAAALREEIEELRRAIQELLDSL
B14: design_615_ab801fab-270b-4f6a-b2b5-83c165df418c_0_dldesign_0_cycle1_af2pred (protein)
chain: AAAERLAQRLEAARLIAEAAGVPEEVARRVAELVADPATFPEAVALAKAVGGGAMLILAAARSGSLENARKMAEAAA
B15: design_614_ef6b398b-10cb-4a07-8087-96dafb4f9c83_875_dldesign_0_cycle1_af2pred (protein)
chain: AAARARLAAALEVAKVAADLEANAKANPATAALASATATATIKHAAAIVAEVDPAAGAAVAAAATAAEAIAIITAALKAA
B16: design_615_ab801fab-270b-4f6a-b2b5-83c165df418c_702_dldesign_0_cycle1_af2pred (protein)
chain: GEELREKAEKEAKQTLELVEGALEYAKTASPEAAALMEKALEEVKKLIELGKKSDAEEYAKYVEKARKVAFNAIAQATALIAA
B17: design_615_ab801fab-270b-4f6a-b2b5-83c165df418c_622_dldesign_0_cycle1_af2pred (protein)
chain: VTPEEAHQALASTVMRLAQQLGLSGGAISTGLRLASEAARAFAEDPEKMRKVVEEGAKKIEALEGEKGKVVGEELRRKAEEIVA
B18: design_615_ab801fab-270b-4f6a-b2b5-83c165df418c_597_dldesign_0_cycle1_af2pred (protein)
chain: AAAAEAITKATLAAIEKTAEKIVEAAEKATPEEAKKLAESVKKLAETGVGIATAASPELGKEAKEKAEKLKEKAKEAVKKVKE
B19: design_615_ab801fab-270b-4f6a-b2b5-83c165df418c_246_dldesign_0_cycle1_af2pred (protein)
chain: AEREEAALAEAEKALAEAKKLVEAALADPATAATTVGEATALLTAAIERASREVSPERALEVAQEAARIQADGIKALA
B20: design_614_ef6b398b-10cb-4a07-8087-96dafb4f9c83_1693_dldesign_0_cycle1_af2pred (protein)
chain: AEELREEAERLREESRRLREEGIKGNAEEARKALLEINRNAGRLARLAVEASQLDPEVAAVANEALAEALENARALDETRRKLAA
B21: design_614_ef6b398b-10cb-4a07-8087-96dafb4f9c83_1883_dldesign_0_cycle1_af2pred (protein)
chain: EEEKKKLEEIKKLLEKAMEEAIKLVAADPEVQKRLKELAEELKKAETAGEAIRVALRAASVAGQVNPEAARVILTAAEEGAKLAK
B22: design_615_ab801fab-270b-4f6a-b2b5-83c165df418c_153_dldesign_0_cycle1_af2pred (protein)
chain: SAAGEIGAKAIEAMKKAYEYAKLYESGEDEKAKEKAKEAAEKLKELAKEAAKAGAAGARLAKVAKASAENALKIAKE
B23: design_614_ef6b398b-10cb-4a07-8087-96dafb4f9c83_1557_dldesign_0_cycle1_af2pred (protein)
chain: SAAAAALAAANAEIDAHAARAVELAAGLPHAEEVRALITAGAAAAKSGTQLAEAFRLFSEAARLSNEATRAELRKAIAAANKAALA
B24: design_615_ab801fab-270b-4f6a-b2b5-83c165df418c_234_dldesign_0_cycle1_af2pred (protein)
chain: LEESARKAAELALDLAKYAAANPATAPQALASIAGLARNAIEAGAEAAKLMAEALKKGAEYVAKNGTAAQAEQVKAIRERAERGAREA
B25: design_614_ef6b398b-10cb-4a07-8087-96dafb4f9c83_2192_dldesign_0_cycle1_af2pred (protein)
chain: AAAALQAATIALGSLRALAESARRSNAESAKKLAELAEDLAADAKANAAKAAADPAYAAQAKAVAEEAKRALEETKRIAEEKAEA
B26: design_614_ef6b398b-10cb-4a07-8087-96dafb4f9c83_950_dldesign_0_cycle1_af2pred (protein)
chain: AAAAAERTLAGIETLLEILRAAAADPRVTPAQLRAVINAARTAVEELERLDPELGREARERVEAAAREAEAAV
B27: design_614_ef6b398b-10cb-4a07-8087-96dafb4f9c83_1060_dldesign_0_cycle1_af2pred (protein)
chain: SAVEVLKRSIEAVARQALEAAERLIELDPELGERAREEVERLRAEALAAADADPAEGGALLVELLRLNAEIRRRAEELE
B28: design_614_ef6b398b-10cb-4a07-8087-96dafb4f9c83_1110_dldesign_0_cycle1_af2pred (protein)
chain: GEELAESAKKLMEVLKDVAKDAAARDPANAAKYLADAKKAEEEAKKALEESPEKGMQAAQDALAKFQKAAIAAAKA
B29: design_614_ef6b398b-10cb-4a07-8087-96dafb4f9c83_2028_dldesign_0_cycle1_af2pred (protein)
chain: NAAAAEMAAAAAAFAATAAAAVTLSPEAGRKAVSAAFTAALTAISALGATASDEQTVAAMNTVWSTYIAATTALQAKAA
B30: design_614_ef6b398b-10cb-4a07-8087-96dafb4f9c83_2138_dldesign_0_cycle1_af2pred (protein)
chain: SEALRAEAARLANAALALLSRASVAFGNALSPTLATAVDAFLAADREGDAETRLAVARAALAAAEAAVAAAAAAA
B31: design_614_ef6b398b-10cb-4a07-8087-96dafb4f9c83_1258_dldesign_0_cycle1_af2pred (protein)
chain: AEQEKAAQLALNTAKAALKRAKAGSAEEARAAAETAKLAAEAAKVNSTDPAVIKEAEKVAEETKKVAEAK
B32: design_614_ef6b398b-10cb-4a07-8087-96dafb4f9c83_1766_dldesign_0_cycle1_af2pred (protein)
chain: ARAELEAQLAKAKEAAAQAQAAAAQLAALGGTATAAAITAAAQRALAAAEADLSKAPEALTFLQALLQQAQHQVAQLT
B33: design_614_ef6b398b-10cb-4a07-8087-96dafb4f9c83_2152_dldesign_0_cycle1_af2pred (protein)
chain: GAAEEERRRHQEAVERAEAAVKELEALAKQLAADPHGAVFAQAMVDQARRALEEAKTGDLETAEEALRVITSNLEMAKAIL
B34: design_615_ab801fab-270b-4f6a-b2b5-83c165df418c_555_dldesign_0_cycle1_af2pred (protein)
chain: AAAALAAAAAAARAAATAALAETLELAEEAQRLGDSETSLALSRQANRIAGLYIAGVRDPRLAPEAGKRAEELRREAERLYKEAL
B35: design_614_ef6b398b-10cb-4a07-8087-96dafb4f9c83_1868_dldesign_0_cycle1_af2pred (protein)
chain: TAAIATATIVALTKTASRSSVEDAKKLVEVAVGIAASLSAADAKAAIDAGLKVAKELAEEKNTETASVVAKELEKGGAKVAAEKA
B36: design_615_ab801fab-270b-4f6a-b2b5-83c165df418c_110_dldesign_0_cycle1_af2pred (protein)
chain: SAELAKLNGEALELAKLGAEEGAEYAEKAMELVIEAARLAGDEEGAKYAEEMREEALKAAKESPKEAAQIVMTALSRVFSRIAA
B37: design_615_ab801fab-270b-4f6a-b2b5-83c165df418c_662_dldesign_0_cycle1_af2pred (protein)
chain: AAAQAKALAAEAKAYIAKAKEAAAAGNLGEAAQLASKALLKAAQAANLDPAFAPVLDEAQATVEAIAAAQAAAA
B38: design_615_ab801fab-270b-4f6a-b2b5-83c165df418c_251_dldesign_0_cycle1_af2pred (protein)
chain: AAAAAEAAAVQARGGALLDELKERTSELSPEAVSRASLLLTRGLTYASQPATLAEGRRYVDEAEAIIRSA

target: CD276, Q5ZPR3
Sequence (Q5ZPR3 whole entry): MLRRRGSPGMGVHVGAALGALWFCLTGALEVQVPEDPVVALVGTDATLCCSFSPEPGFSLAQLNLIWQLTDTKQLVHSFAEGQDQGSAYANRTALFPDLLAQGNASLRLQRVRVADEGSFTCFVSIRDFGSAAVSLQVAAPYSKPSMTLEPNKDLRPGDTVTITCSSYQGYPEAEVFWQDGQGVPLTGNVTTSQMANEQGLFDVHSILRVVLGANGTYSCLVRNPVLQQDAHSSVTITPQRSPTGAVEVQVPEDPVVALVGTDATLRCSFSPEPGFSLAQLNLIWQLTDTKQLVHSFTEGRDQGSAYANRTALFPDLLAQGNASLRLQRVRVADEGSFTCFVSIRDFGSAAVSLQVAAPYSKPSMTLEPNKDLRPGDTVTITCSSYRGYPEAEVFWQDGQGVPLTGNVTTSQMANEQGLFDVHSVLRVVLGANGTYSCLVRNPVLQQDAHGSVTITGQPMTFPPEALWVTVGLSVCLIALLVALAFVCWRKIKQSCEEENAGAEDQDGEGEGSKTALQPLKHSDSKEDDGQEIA

Binder	binding in a display sort
B1	not found
B2	binds (active)
B3	not found
B4	not found
B5	not found
B6	not found
B7	not found
B8	not found
B9	not found
B10	not found
B11	not found
B12	not found
B13	not found
B14	not found
B15	not found
B16	not found
B17	not found
B18	not found
B19	not found

Binder	binding in a display sort
B20	not found
B21	not found
B22	not found
B23	not found
B24	not found
B25	not found
B26	not found
B27	not found
B28	not found
B29	not found
B30	not found
B31	not found
B32	not found
B33	not found
B34	not found
B35	not found
B36	not found
B37	not found
B38	not found
